Experimental data reported in PubChem BioAssay (NCATS).
Records with an inconclusive call do not appear. A call without a number means that no potency is given here. Activity calls are given as the source filed them. Calls follow the shape of the dose curve; as a rule, active = well fitted curve in the direction sought with a large enough effect; inconclusive = small, poorly fitted or top-dose-only effect, or another doubt; inactive = no such curve, though single readings can be large; an effect the other way counts as inactive or inconclusive.

Experiments:
[1] = Cellular Toxicity (caspase-3) Hek293 (AID 664);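 also: cells exposed to compound for 16 h at 37 °C before readout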
Summary of the method: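 Concentration-response qHTS: caspase 3/7 activation measured by luminescent aminoluciferin substrate cleavage after 16 h compound exposure of Hek 293 cells. AC50 from Hill equation, with DMSO as basal and 100 uM tamoxifen as 100%.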

[2] = Cellular Toxicity (caspase-3) N2a (AID 665);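 also: compound exposure lasted 16 h at 37 °C before readout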
Summary of the method: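 Caspase-3/7 activation measured as luminescence from Caspase-Glo reagent (1 h, room temperature) after 16 h compound exposure of mouse N2a cells. AC50 values from Hill-equation concentration-response, scaled between DMSO and 10 uM staurosporine.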

[3] = Cellular Toxicity (caspase-3) NIH 3T3 (AID 666)
Summary of the method: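 Caspase-Glo 3/7 luminescence reported caspase activation in 1000 NIH 3T3 cells/well after 16 h compound exposure at 37 C. DMSO set basal and 100 uM tamoxifen set 100% stimulation; concentration-response modeled with the Hill equation for AC50.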

[4] = Cellular Toxicity (caspase-3) Renal Proximal Tubule (AID 667);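 also: cells exposed to compound for 16 hours at 37 °C before detection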
Summary of the method: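 Caspase-Glo 3/7 read-out, rat primary kidney proximal tubule cells. Compound exposure 16 h, 37 °C; detection after 1 h at RT. Activity scaled to DMSO and 10 uM staurosporine.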

[5] = molecular target: Cytochrome P450 3A4 (Homo sapiens) (UniProt P08684); assay: qHTS Assay for Inhibitors and Substrates of Cytochrome P450 3A4 (AID 884); also: potency is read from the fitted curve at half-maximal effect; nearly all actives have a fitted effect of over 50% in size
Cytochrome P450 3A4 (Homo sapiens), sequence (P08684 whole entry, looked up): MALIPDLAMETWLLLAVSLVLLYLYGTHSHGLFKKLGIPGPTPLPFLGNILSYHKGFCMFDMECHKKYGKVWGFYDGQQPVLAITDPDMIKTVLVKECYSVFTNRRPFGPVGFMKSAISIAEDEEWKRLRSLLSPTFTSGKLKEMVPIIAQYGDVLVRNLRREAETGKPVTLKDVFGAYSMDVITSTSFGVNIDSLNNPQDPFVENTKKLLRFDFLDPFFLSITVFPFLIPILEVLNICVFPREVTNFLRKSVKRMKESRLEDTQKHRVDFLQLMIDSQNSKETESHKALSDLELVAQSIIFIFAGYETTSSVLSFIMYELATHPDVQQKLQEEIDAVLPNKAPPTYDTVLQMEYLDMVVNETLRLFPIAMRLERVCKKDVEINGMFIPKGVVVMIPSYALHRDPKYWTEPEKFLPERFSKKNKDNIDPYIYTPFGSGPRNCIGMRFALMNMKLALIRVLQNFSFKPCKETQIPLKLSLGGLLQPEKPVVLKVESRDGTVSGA
Summary of the method: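 Luminescent readout of luciferin produced by CYP3A4 (20 nM) dealkylation of Luciferin-PPXE, 25 uM (its KM). NADPH-driven reaction ran 60 min at RT after 10 min compound preincubation; data scaled to 57 uM ketoconazole as 100% inhibition.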

[6] = molecular target: Cytochrome P450 3A4 (Homo sapiens) (UniProt P08684); assay: qHTS Assay for Activators of Cytochrome P450 3A4 (AID 885); also: nearly all actives have a fitted effect of over 65% in size
Summary of the method: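 CYP3A4 activity: Luciferin-PPXE O-dealkylation, 25uM substrate, 200mM KPO4, RT throughout. Read-out is luciferase luminescence; higher values reflect activation.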

[7] = Cell Viability - LYMP2-001 (AID 921); also: series mostly up to about 92 µM; nearly all actives have a fitted effect of over 70% in size
Summary of the method: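 A lymphoblastoid cell line of human origin was treated with library compounds across a concentration series for 24 hours, and viable cell number was estimated from ATP-driven luciferase light output. Hill modeling gave AC50.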

[8] = MultiTox-Fluor Cytotoxicity Assay - LYMP1-001 - Dead Cells (AID 946)
Summary of the method: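 AC50 from Hill fit of concentration-response; data normalized to DMSO (basal) and 15 uM tetraoctylammonium bromide (100%). LYMP1-001 lymphoblastoid cells, 2500/well, 16 hr compound at 37 C; dead-cell protease fluorescence, Ex/Em 485/520.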

[9] = MultiTox-Fluor Cytotoxicity Assay - LYMP1-001 - Live Cells (AID 947)
[10] = Cell Viability - LYMP1-002 - Assay at 16 hr (AID 948)
Summary of the method: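 In this qHTS, lymphoblastoid LYMP1-002 cells (human) receive compounds for 16 hr at 37 C. Viability is taken from CellTiter-Glo ATP luminescence, and AC50 derives from standard Hill fits.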

[11] = MultiTox-Fluor Cytotoxicity Assay - LYMP1-002 - Live Cells (AID 955);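 also: cells exposed to compound for 16 hours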
Summary of the method: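 After 16 h compound exposure at 37 C, live LYMP1-002 lymphoblastoid cells (2500/well) were quantified by cleavage of cell-permeant GF-AFC substrate, read at 405/510 nm after 60 min. Concentration-response fitted with Hill equation for AC50.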

[12] = MultiTox-Fluor Cytotoxicity Assay - LYMP1-002 - Dead Cells (AID 960); also: nearly all actives have a fitted effect of over 60% in size
Summary of the method: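 Dead-cell fluorescence (Ex/Em 485/520) after 16 h compound exposure at 37 C of LYMP1-002 lymphoblastoid cells in complete medium; AC50 by Hill equation, with data scaled between DMSO and 15 uM tetraoctylammonium bromide.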

[13] = MultiTox-Fluor Cytotoxicity Assay - LYMP1-003 - Dead Cells (AID 961); also: nearly all actives have a fitted effect of over 70% in size
Summary of the method: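 Human lymphoblastoid LYMP1-003 cells (2500/well) were treated with compounds for 16 hr at 37 C in complete medium. Dead-cell protease release was read by bis-AAF-R110 fluorescence (Ex/Em 485/520). AC50 came from Hill fits, normalized to DMSO and 15 uM tetraoctylammonium bromide.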

[14] = MultiTox-Fluor Cytotoxicity Assay - LYMP1-003 - Live Cells (AID 962);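 also: cells exposed to compound for 16 hours at 37 °C; cytotoxic hits lower the live-cell protease signal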
Summary of the method: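 Live-cell protease activity (GF-AFC substrate, 405/510 nm, 60 min at room temperature) after 16 h, 37 C compound exposure of human lymphoblastoid LYMP1-003 cells; concentration-response fitted to the Hill equation for AC50.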

[15] = Cell Viability - LYMP1-003 - Assay at 24 hr (AID 963)
Summary of the method: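 Concentration-response qHTS: ATP loss measured by CellTiter-Glo luminescence after 24 h compound exposure at 37 C. Cells were LYMP1-003 human lymphoblastoid, 2500 per well. AC50 derived via standard Hill equation modeling.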

[16] = Cell Viability - LYMP1-003 - Assay at 40 hr (AID 964); also: series mostly up to about 92 µM; nearly all actives have a fitted effect of over 60% in size
Summary of the method: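 Viability is taken as cellular ATP, read by CellTiter-Glo luminescence after 40 h of compound exposure at 37 C. Cells: human lymphoblastoid line LYMP1-003 at 2500/well; AC50 values derived by Hill-equation fitting of concentration-response data.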

[17] = Cell Viability - LYMP2-003 (AID 965);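 also: cells exposed to compounds for 24 h before reading; nearly all actives have a fitted effect of over 50% in size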
Summary of the method: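 qHTS, human lymphoblastoid line, 2500 cells/well, complete medium. 24 h drug, 37 C. ATP-based luminescent readout; Hill-fit AC50.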

[18] = Cell Viability - LYMP2-004 (AID 966); also: nearly all actives have a fitted effect of over 65% in size
Summary of the method: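 AC50 values come from Hill modelling of concentration-dependent loss of intracellular ATP, measured by CellTiter-Glo luminescence. Human LYMP2-004 lymphoblastoid cells (2500/well) were exposed to compound for 24 h at 37 C.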

[19] = Cell Viability - LYMP2-005 (AID 967); also: series mostly up to about 92 µM
Summary of the method: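 Luciferase-based ATP quantitation served as the viability measure in human lymphoblastoid LYMP2-005 cells exposed to test compounds for 24 h at 37 C in complete culture medium. Potency (AC50) was obtained by fitting concentration-response curves with the Hill equation.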

[20] = Cell Viability - LYMP2-009 (AID 968); also: series mostly up to about 92 µM; nearly all actives have a fitted effect of over 55% in size
[21] = Cell Viability - LYMP2-011 (AID 969); also: nearly all actives have a fitted effect of over 60% in size
Summary of the method: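 Cytotoxicity qHTS with ATP content as read-out: lymphoblastoid cells (2500/well) exposed to compound for 24 h at 37 C, then luciferase luminescence measured. Concentration-response data fitted with the standard Hill equation to give AC50.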

[22] = Cell Viability - LYMP2-013 (AID 970); also: series mostly up to about 92 µM; nearly all actives have a fitted effect of over 55% in size
Summary of the method: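 qHTS cytotoxicity: ATP-dependent luminescence (CellTiter-Glo, 30 min room temperature) read after 24 h compound exposure at 37 C of 2500 LYMP2-013 lymphoblastoid cells per well. Concentration-response fitted with Hill equation to give AC50.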

[23] = Cell Viability - LYMP2-015 (AID 971); also: nearly all actives have a fitted effect of over 55% in size
Summary of the method: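 Cytotoxicity readout: decrease in intracellular ATP (CellTiter-Glo luminescence) in 2500 LYMP2-015 lymphoblastoid cells/well after 24 h compound exposure at 37 C. Concentration-response data fitted with the standard Hill equation to give AC50.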

CC(C)(c1cc(Br)c(O)c(Br)c1)c1cc(Br)c(O)c(Br)c1
outcome [1]: inactive
outcome [2]: inactive
outcome [3]: inactive
outcome [4]: inactive
Potency [5]: 15.8 µM (active)
Potency [6]: inactive
outcome [7]: inactive
outcome [8]: inactive
outcome [9]: inactive
outcome [10]: inactive
outcome [11]: inactive
outcome [12]: inactive
outcome [13]: inactive
outcome [14]: inactive
outcome [15]: inactive
outcome [16]: inactive
outcome [17]: inactive
outcome [18]: inactive
outcome [19]: inactive
outcome [20]: inactive
outcome [21]: inactive
outcome [22]: inactive
outcome [23]: inactive
